Drawing on PubChem BioAssay (EPA / NIEHS), this text covers AC50 and outcome for ten compounds.

Assay [1] in a line: TOX21_p53_BLA_p2_viability: Viability Assessment in the Tox21 HCT-116 p53 Agonism Beta-lactamase Assay, Phase 2 (AID 2283591).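 Further: actives lower the ATP signal meaning cytotoxicity.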 Put shortly: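 Cytotoxicity readout: CellTiter-Glo ATP luminescence, 30 min at room temperature, after the beta-lactamase read. Cells were HCT116 exposed 16 h at 37C to compounds pin-transferred at 217-fold dilution from DMSO stocks.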
Assay [2] addresses Cellular tumor antigen p53 (Homo sapiens) (UniProt P04637). Put plainly: TOX21_p53_BLA_p2_ratio: Tox21 HCT-116 p53 Agonism Beta-lactamase Assay, Ratio, Phase 2 (AID 2283592). Put shortly: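 Read-out is the blue/green (460/530 nm, 405 nm excitation) ratio after 2 h CCF4-AM loading, fitted as gain versus DMSO. Compounds, pinned at 217-fold dilution from DMSO stocks, stayed 16 h on HCT-116 beta-lactamase reporter cells seeded 5 h earlier.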

The nature of assay [3]: TOX21_p53_BLA_p3_viability: Viability Assessment in the Tox21 HCT-116 p53 Agonism Beta-lactamase Assay, Phase 3 (AID 2283593).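 Further: cells exposed to compound for 16 h before reading.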 An outline of the steps:
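Cellular ATP was quantified by CellTiter-Glo luminescence, read after 30 min at room temperature. Beforehand, HCT116 cells (4000/well) received compound 5 h post-seeding, 217-fold diluted from DMSO, then incubated 16 h at 37C.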

The target in assay [4] is Cellular tumor antigen p53 (Homo sapiens) (UniProt P04637). Put plainly: TOX21_p53_BLA_p3_ratio: Tox21 HCT-116 p53 Agonism Beta-lactamase Assay, Ratio, Phase 3 (AID 2283596). Put shortly:
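Cells were seeded at 4000/well, rested 5 h at 37C, then dosed with DMSO compound solutions (217-fold dilution) for 16 h. CCF4-AM substrate was loaded for 2 h at room temperature, and the 460/530 nm emission ratio was fitted for gain of signal versus DMSO.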

A short description of assay [5]: TOX21_p53_BLA_p4_viability: Viability Assessment in the Tox21 HCT-116 p53 Agonism Beta-lactamase Assay, Phase 4 (AID 2283597).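 Further: hits lower the luminescence signal meaning cytotoxicity.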 An outline of the steps:
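Cytotoxicity as reduced cellular ATP (CellTiter-Glo luminescence, 30 min room temperature), measured in the same wells following the CCF4 FRET p53 reading. Human HCT-116 cells received compounds in DMSO (217-fold dilution) for 16 h.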

The target in assay [6] is Cellular tumor antigen p53 (Homo sapiens) (UniProt P04637). Put plainly: TOX21_p53_BLA_p5_ratio: Tox21 HCT-116 p53 Agonism Beta-lactamase Assay, Ratio, Phase 5 (AID 2283599). An outline of the steps:
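Beta-lactamase reporter ratio (blue 460 nm over green 530 nm, 405 nm excitation) after 2 h CCF4-AM loading, in HCT-116 cells exposed 16 h at 37 C to compounds pinned at 217-fold dilution. Increases relative to DMSO baseline scored.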

A short description of assay [7]: TOX21_p53_BLA_p5_viability: Viability Assessment in the Tox21 HCT-116 p53 Agonism Beta-lactamase Assay, Phase 5 (AID 2283600). Put shortly:
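Viability came from CellTiter-Glo ATP luminescence, read after 30 min at room temperature. Before this, HCT-116 p53-bla cells (4000/well) had 16 hours of compound exposure at 37C, with DMSO stocks diluted 217-fold on transfer.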

The target of assay [8] is Cellular tumor antigen p53 (Homo sapiens) (UniProt P04637). Put plainly: TOX21_p53_BLA_p4_ratio: Tox21 HCT-116 p53 Agonism Beta-lactamase Assay, Ratio, Phase 4 (AID 2283601). An outline of the steps: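 Signal is the blue/green (460nm/530nm) ratio of cleaved versus uncleaved CCF4-AM substrate, read after 2 h substrate loading. Cells were HCT116 carrying the p53-responsive beta-lactamase reporter, dosed 16 h at 37C, 5% CO2; CellTiter-Glo measured in parallel.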
Chain of Cellular tumor antigen p53 (Homo sapiens) (P04637 whole entry, looked up): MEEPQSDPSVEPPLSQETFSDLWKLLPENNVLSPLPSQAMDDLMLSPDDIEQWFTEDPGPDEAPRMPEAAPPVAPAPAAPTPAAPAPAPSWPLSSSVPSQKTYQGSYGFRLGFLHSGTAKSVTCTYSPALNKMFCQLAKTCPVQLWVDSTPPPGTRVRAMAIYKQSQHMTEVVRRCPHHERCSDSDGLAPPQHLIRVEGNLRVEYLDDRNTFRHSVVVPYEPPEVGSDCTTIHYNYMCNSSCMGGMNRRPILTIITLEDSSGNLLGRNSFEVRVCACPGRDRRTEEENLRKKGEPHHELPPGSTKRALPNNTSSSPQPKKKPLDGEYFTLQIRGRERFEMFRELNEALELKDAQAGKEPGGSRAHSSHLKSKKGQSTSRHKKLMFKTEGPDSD

Assay [9] concerns the target PGR (gene 5241) (UniProt P06401). Put plainly: TOX21_PR_BLA_Followup_Antagonist_ratio: Tox21 HEK293 Progesterone Receptor (PR) Antagonism Beta-lactamase Follow-Up Assay, Ratio (AID 2283934).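 Further: PR-UAS-bla HEK293T cells stimulated with 1 nM R5020 agonist for 16 hr.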 An outline of the steps: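 Readout is the blue/green (ch2/ch1) substrate cleavage ratio after 2 hours at room temperature, following 16 hr co-treatment of PR-bla HEK293T cells with compound and 1nM promegestone. Multiplexed CellTiter-Glo viability flags cytotoxicity; DMSO baseline.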

The nature of assay [10]: TOX21_PR_BLA_Followup_Agonist_viability: Viability Assessment in the Tox21 HEK293 Progesterone Receptor (PR) Agonism Beta-lactamase Follow-Up Assay (AID 2283935).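 Further: signal loss means lower viability so actives are cytotoxic.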 Put shortly: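 Run multiplexed with the beta-lactamase FRET read, this endpoint measures ATP by CellTiter-Glo luminescence (30 min, room temperature). PR-UAS-bla HEK293T cells received compound 6 hr after plating and were then incubated 16 hr at 37C in 2% stripped serum.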

A short description of assay [11]: TOX21_PR_BLA_Followup_Antagonist_viability: Viability Assessment in the Tox21 HEK293 Progesterone Receptor (PR) Antagonism Beta-lactamase Follow-Up Assay (AID 2283936).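 Further: cells exposed to compound with R5020 agonist for 16 h; hits lower the luminescence signal meaning cytotoxicity.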 Put shortly:
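PR-UAS-bla HEK293T cells in medium with 2% charcoal-stripped FBS were treated with compounds plus R5020 for 16 hr at 37C. After the beta-lactamase read, CellTiter-Glo was added to the same wells and luminescence read after 30 min at room temperature.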

Assay [12] deals with PGR (gene 5241) (UniProt P06401). Put plainly: TOX21_PR_LUC_Followup_Agonist: Tox21 HEK293 Progesterone Receptor (PR) Agonism Luciferase Follow-Up Assay (AID 2283937; active means hit-call score of the fitted dose curve at least 0.9, where 1 is the maximum; inactive means score below 0.9). Put shortly: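 Agonism scored as luciferase induction over DMSO, read by ONE-Glo after 30 min at RT. Compounds were incubated 16 h at 37C on HEK293-PR-A-luc cells (3,000/well, pre-plated 5 h) previously grown 5 days in charcoal-stripped serum.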
Chain of PGR (gene 5241) (P06401 whole entry, looked up): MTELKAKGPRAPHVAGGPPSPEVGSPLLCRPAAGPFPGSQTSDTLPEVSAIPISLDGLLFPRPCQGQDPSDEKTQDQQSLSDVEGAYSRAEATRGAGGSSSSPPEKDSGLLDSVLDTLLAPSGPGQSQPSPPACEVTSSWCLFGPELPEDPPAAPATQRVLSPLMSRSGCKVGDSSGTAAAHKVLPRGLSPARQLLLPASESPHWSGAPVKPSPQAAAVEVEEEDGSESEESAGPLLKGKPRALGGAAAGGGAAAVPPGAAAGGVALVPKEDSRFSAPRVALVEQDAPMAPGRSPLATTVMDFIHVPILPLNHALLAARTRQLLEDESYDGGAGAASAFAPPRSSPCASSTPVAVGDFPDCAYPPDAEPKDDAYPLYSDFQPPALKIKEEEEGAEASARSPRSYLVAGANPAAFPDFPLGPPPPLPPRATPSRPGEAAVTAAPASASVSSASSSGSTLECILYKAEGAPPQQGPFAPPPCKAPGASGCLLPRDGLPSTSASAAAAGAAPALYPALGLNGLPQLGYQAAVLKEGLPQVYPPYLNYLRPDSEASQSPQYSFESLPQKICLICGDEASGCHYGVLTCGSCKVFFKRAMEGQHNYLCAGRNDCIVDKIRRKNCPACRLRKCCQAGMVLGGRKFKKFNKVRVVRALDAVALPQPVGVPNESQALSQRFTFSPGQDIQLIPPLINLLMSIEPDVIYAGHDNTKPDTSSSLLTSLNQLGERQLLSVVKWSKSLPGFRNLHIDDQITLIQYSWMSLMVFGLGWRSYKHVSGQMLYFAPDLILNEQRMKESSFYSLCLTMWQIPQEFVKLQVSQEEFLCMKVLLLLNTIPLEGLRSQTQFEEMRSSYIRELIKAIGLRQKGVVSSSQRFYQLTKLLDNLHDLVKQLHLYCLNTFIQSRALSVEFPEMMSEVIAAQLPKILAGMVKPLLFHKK

The target is the same in assay [13]. Description: TOX21_PR_LUC_Followup_Antagonist: Tox21 HEK293 Progesterone Receptor (PR) Antagonism Luciferase Follow-Up Assay (AID 2283938).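 Further: curve fitted upward as signal gain over DMSO baseline despite antagonist label.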 Put shortly: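 Luminescence from ONE-Glo was measured 30 min after reagent addition, following 16 h exposure of HEK293-PR-A-luc cells (3,000/well, plated 5 h earlier) to DMSO-dissolved compounds at 37C; DMSO served as baseline.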

Assay [14] in a line: TOX21_PR_LUC_Followup_Agonist_viability: Viability Assessment in the Tox21 HEK293 Progesterone Receptor (PR) Agonism Luciferase Follow-Up Assay (AID 2283941).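 Further: loss of signal means cytotoxicity so actives lower viability.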 An outline of the steps: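 Cytotoxicity counter-readout in the PR-A luciferase reporter line HEK293, with 16 h compound exposure at 37C after cells were cultured in charcoal-stripped serum. Cellular ATP quantified by CellTiter-Glo luminescence.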

Each structure is given as a SMILES string. Records with an inconclusive call do not appear. Activity calls are given as the source filed them. How the source made its calls, unless noted: active means hit-call score of the fitted dose curve at least 0.9, where 1 is the maximum; inconclusive means response in the unintended direction; inactive means score below 0.9.

In the case of `COc1cc2c(cc1OC)-c1cc(=Nc3c(C)cc(C)cc3C)n(C)c(=O)n1CC2`, the AC50 is 39 µM (active) in assay [1]; 35.6 µM (active) in assay [2]; 33.4 µM (active) in [3]; 36.7 µM (active) in [4]; 36 µM (active) in assay [5]; 41.3 µM (active) in [6]. The half-maximal activity concentration (AC50) in assay [7] is 32.7 µM (active); in assay [8] it was 36.6 µM (active).

Regarding `O=C(O)c1cc(N=Nc2ccc([N+](=O)[O-])cc2)ccc1O`, the AC50 in assay [1] is 84.1 µM (active); in assay [3], 45.4 µM (active); in assay [5] it was 29.6 µM (active). The result in [2], in assay [4], in assay [6], in [7] and in [8] was inactive.

As to `COc1c(C)c2c(c(O)c1C/C=C(\C)CCC(=O)O)C(=O)OC2`, the outcome in assay [1], in assay [3] and in [7] was inactive. Besides, the AC50 is 0.0608 µM (active) in [2]; 0.102 µM (active) in assay [4]; 0.224 µM (active) in assay [5]; 0.127 µM (active) in assay [6]; 0.091 µM (active) in assay [8].

Consider `Nc1ccc(N)c2ccccc12`, for which the AC50 is 46 µM (active) in [1]; 16.5 µM (active) in assay [2]; 3.49 µM (active) in assay [3]; 46 µM (active) in assay [5]; 86 µM (active) in assay [6]; 46 µM (active) in assay [7]. The AC50 in [8] was 13.5 µM (active). The outcome in [4] was inactive.

Consider `CC(C)NCC1CCc2cc(CO)c([N+](=O)[O-])cc2N1` (configuration not stated), for which the result in assay [1], in [2], in [3], in assay [4], in [5] and in assay [6] was inactive. Moreover, the compound was classed as inactive in assay [7] and in assay [8].

In the case of `c1cc(OCC2CO2)cc(OCC2CO2)c1` (configuration not stated), the result in assay [1], in [5] and in [7] was inactive. The AC50 was 14.3 µM (active) in assay [2]; 70.3 µM (active) in assay [3]; 20.4 µM (active) in assay [4]; 14.3 µM (active) in assay [6]; 63.2 µM (active) in [8].

As to `COC(=O)C1=C(C)NC(COC(N)=O)=C(C(=O)OC(C)C)C1c1cccc(Cl)c1Cl` (configuration not stated), the outcome in assay [1], in [3], in assay [4], in assay [7], in [9] and in assay [10] was inactive. Also, the compound was called inactive in assay [11], in [12] and in [14]. The AC50 is 33.5 µM (active) in assay [2]; 35.2 µM (active) in assay [5]; 25.5 µM (active) in [6]; 28.8 µM (active) in assay [8]; 7.88 µM (active) in assay [13].

As for `CC(=C(CCO)SSC(CCO)=C(C)N(C=O)Cc1cnc(C)nc1N)N(C=O)Cc1cnc(C)nc1N`, the call in assay [1], in assay [2], in [3], in [4], in assay [5] and in assay [6] was inactive. The outcome in [7] and in assay [8] was inactive.

As for `Oc1ccc(N=Nc2ccccc2)cc1`, the compound was classed as inactive in assay [1], in assay [7], in assay [10], in assay [11], in assay [12] and in [13]. Besides, the call in assay [14] was inactive. The AC50 in [2] is 87.4 µM (active); in [3] it was 75 µM (active); in assay [4], 87.5 µM (active); in assay [5], 75.7 µM (active); in [6] it was 74.7 µM (active); in [8], 87.8 µM (active). In addition, the AC50 in [9] was 27.5 µM (active).

In the case of `O=C(NOCC1CC1)c1ccc(F)c(F)c1Nc1ccc(I)cc1Cl`, the result in assay [1] was inactive. Further, the AC50 in assay [2] is 7.89 µM (active); in assay [3] it was 23 µM (active); in assay [4], 23.9 µM (active); in assay [5], 23 µM (active); in [6], 20.5 µM (active); in assay [7], 19.7 µM (active). In addition, the AC50 in [8] is 30.5 µM (active).
